Compounds without any hit were thinned out: in the full panel of roughly 83,000, 20% have a hit.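 The endpoint reported here, percent growth, reads 100 for growth as untreated, 0 for no net growth and -100 for all cells dead.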 Calls of active or inactive are those of the source. How the source made its calls: active means growth percent below 10; inactive means the rest.
Assays:
Test in all cases: NCI-60 one-dose screen, 48 h (100 = growth as untreated, 0 = no growth, -100 = all killed)
Settings in all cases: 10 µM unless noted
HCT-15 colon = test system: HCT-15 colon
HT29 colon = test system: HT29 colon
SNB-75 CNS = test system: SNB-75 CNS
SNB-19 CNS = test system: SNB-19 CNS
U251 CNS = test system: U251 CNS
PC-3 prostate = test system: PC-3 prostate
SK-MEL-5 melanoma = test system: SK-MEL-5 melanoma
UACC-62 melanoma = test system: UACC-62 melanoma
LOX IMVI melanoma = test system: LOX IMVI melanoma
SK-MEL-28 melanoma = test system: SK-MEL-28 melanoma

Measured: growth

NC(N)=NS(=O)(=O)c1ccc(N=Nc2c(N)nn(-c3ccc([N+](=O)[O-])cc3[N+](=O)[O-])c2N)cc1
inactive: HCT-15 colon 99.9% | HT29 colon 105% | SNB-75 CNS 94.7% | SNB-19 CNS 99.8% | U251 CNS 99.9% | PC-3 prostate 92.8% | SK-MEL-5 melanoma 99% | UACC-62 melanoma 95.2% | LOX IMVI melanoma 97.2% | SK-MEL-28 melanoma 109%

Cc1ccccc1Nc1nc(SC(C)C)nc(-c2ccccc2)c1C#N
inactive: HCT-15 colon 58.2% | HT29 colon 53.2% | SNB-75 CNS 101% | SNB-19 CNS 19.9% | U251 CNS 33.8% | PC-3 prostate 80.8% | SK-MEL-5 melanoma 85.2% | UACC-62 melanoma 92.3% | LOX IMVI melanoma 10.5% | SK-MEL-28 melanoma 87.3%

CC(C)=CCC[C@](C)(O)[C@H]1CC[C@]2(C)[C@@H]1CC[C@@H]1[C@@]3(C)CC[C@H](N)C(C)(C)[C@@H]3CC[C@]12C
inactive: HCT-15 colon 20.3% | HT29 colon 59.6% | SNB-75 CNS 87.2% | SNB-19 CNS 81.2% | U251 CNS 48.2% | PC-3 prostate 68.3% | SK-MEL-5 melanoma 84.2% | UACC-62 melanoma 91% | SK-MEL-28 melanoma 108%
active: LOX IMVI melanoma -82.5%

COc1ccc(/C=N\NC(=O)c2cnn(CC(O)c3ccccc3)c2N)cc1OCc1ccc(Cl)cc1 (centres undefined)
inactive: HCT-15 colon 70.5% | HT29 colon 90.6% | SNB-75 CNS 60.8% | SNB-19 CNS 68.2% | U251 CNS 60.6% | PC-3 prostate 63.6% | SK-MEL-5 melanoma 92.2% | UACC-62 melanoma 81.1% | LOX IMVI melanoma 54.6% | SK-MEL-28 melanoma 71.4%

CC(=O)Nc1cc(N2CCOCC2)c2nc(NC(=O)c3[nH]c(C)c(Cl)c3Cl)sc2c1
inactive: HCT-15 colon 66.9% | HT29 colon 65.1% | SNB-75 CNS 17.3% | SNB-19 CNS 83.9% | U251 CNS 57.8% | PC-3 prostate 64.3% | SK-MEL-5 melanoma 77.6% | UACC-62 melanoma 94.8% | LOX IMVI melanoma 57% | SK-MEL-28 melanoma 67.5%

CCOC(=O)c1cccc(NC2=C(Cl)C(=O)c3nc(C)ccc3C2=O)c1
inactive: HCT-15 colon 72.2% | HT29 colon 116% | SNB-75 CNS 108% | SNB-19 CNS 90.8% | U251 CNS 103% | PC-3 prostate 82% | SK-MEL-5 melanoma 98.2% | UACC-62 melanoma 95.8% | LOX IMVI melanoma 65.1% | SK-MEL-28 melanoma 103%

COc1cccc2c1C=CC1(O2)Oc2cccc(OC)c2C=C1C (centres undefined)
active: HT29 colon 6.27% | SNB-75 CNS -8.19%
inactive: HCT-15 colon 24.9% | SNB-19 CNS 22.8% | U251 CNS 16.8% | PC-3 prostate 31.4% | SK-MEL-5 melanoma 24.6% | UACC-62 melanoma 13.1% | LOX IMVI melanoma 24.5% | SK-MEL-28 melanoma 58.4%

C/C(=N\NC(=O)/C=C/CC(=O)O)c1nnn(-c2ccc([N+](=O)[O-])cc2)c1C
inactive: HCT-15 colon 105% | HT29 colon 106% | SNB-75 CNS 97.6% | SNB-19 CNS 98.3% | U251 CNS 100% | PC-3 prostate 94.7% | SK-MEL-5 melanoma 99.2% | UACC-62 melanoma 101% | LOX IMVI melanoma 101% | SK-MEL-28 melanoma 114%

O=C1[C@@H]2Cc3c([nH]c4ccccc34)[C@@H](c3ccc(Cl)cc3)N2C(=O)CN1C1CCN(Cc2c(F)cccc2F)CC1
active: HT29 colon -10.2%
inactive: HCT-15 colon 24.3% | SNB-75 CNS 25.9% | SNB-19 CNS 47.8% | U251 CNS 38% | PC-3 prostate 13.8% | SK-MEL-5 melanoma 48.8% | UACC-62 melanoma 40.7% | LOX IMVI melanoma 21.3% | SK-MEL-28 melanoma 64.8%

CCCCCCNC(=O)Oc1ccc(/C(=C(/C)c2ccc(OC)cc2)c2ccc(OCCN3CCCCCC3)cc2)cc1
active: HCT-15 colon -39.1% | HT29 colon -34% | UACC-62 melanoma 5.76% | LOX IMVI melanoma -94.2% | SK-MEL-28 melanoma -36.1%
inactive: SNB-75 CNS 76.8% | SNB-19 CNS 39.2% | U251 CNS 19.6% | PC-3 prostate 24.5% | SK-MEL-5 melanoma 61.2%

O=S1SC(c2ccccc2)=NN1c1cc(F)cc(F)c1 (centres undefined)
inactive: HCT-15 colon 28.7% | HT29 colon 98.9% | SNB-75 CNS 74.9% | SNB-19 CNS 49.8% | U251 CNS 20.3% | PC-3 prostate 13.3% | SK-MEL-5 melanoma 50.4% | UACC-62 melanoma 29.1% | LOX IMVI melanoma 38.1% | SK-MEL-28 melanoma 46.4%

COc1ccc(C2CC(c3cccc(OCCCCOc4cccc(C5=NN(C(C)=O)C(c6ccc(OC)cc6)C5)c4)c3)=NN2C(C)=O)cc1 (centres undefined)
inactive: HCT-15 colon 75% | HT29 colon 89.3% | SNB-75 CNS 75.4% | SNB-19 CNS 64.5% | U251 CNS 81.9% | PC-3 prostate 48.4% | SK-MEL-5 melanoma 11.8% | UACC-62 melanoma 57.1% | LOX IMVI melanoma 62.2% | SK-MEL-28 melanoma 97.2%

C#CCOc1ccc(/C=N/Nc2nc(-c3ccc(OC)cc3)cs2)cc1
inactive: HCT-15 colon 80.1% | HT29 colon 105% | SNB-75 CNS 86.2% | SNB-19 CNS 87.8% | U251 CNS 96.4% | PC-3 prostate 73.1% | SK-MEL-5 melanoma 70.1% | UACC-62 melanoma 67.1% | LOX IMVI melanoma 89.7% | SK-MEL-28 melanoma 102%

Cc1cccc(N2CCN(C3=C(Cl)C(=O)c4ncccc4C3=O)CC2)c1
inactive: HCT-15 colon 24.8% | HT29 colon 104% | SNB-75 CNS 84.3% | SNB-19 CNS 79.5% | U251 CNS 85.2% | PC-3 prostate 72.9% | SK-MEL-5 melanoma 95.2% | UACC-62 melanoma 74.3% | LOX IMVI melanoma 24.2% | SK-MEL-28 melanoma 92.1%

CC(=O)OC[C@]12CC[C@@H](C(=O)/C=C/c3cccnc3)[C@@H]1[C@H]1CC[C@@H]3[C@@]4(C)CC[C@H](OC(C)=O)C(C)(C)[C@@H]4CC[C@@]3(C)[C@]1(C)CC2
inactive: SNB-75 CNS 54.3% | SNB-19 CNS 46.6% | U251 CNS 23.4% | PC-3 prostate 19.9%
active: HCT-15 colon -53% | HT29 colon 6.53% | SK-MEL-5 melanoma -96.2% | UACC-62 melanoma -4.76% | LOX IMVI melanoma -84% | SK-MEL-28 melanoma -56.4%

C[C@H]1OCC2(CCN(c3cnc(C(=O)Nc4cc(F)cc5cccnc45)cn3)CC2)[C@H]1N
inactive: HCT-15 colon 14.5% | HT29 colon 30.3% | SNB-75 CNS 62.9% | SNB-19 CNS 73.5% | U251 CNS 66.3% | PC-3 prostate 50.8% | SK-MEL-5 melanoma 93.2% | UACC-62 melanoma 31.7% | LOX IMVI melanoma 33.2% | SK-MEL-28 melanoma 61.4%

CC(=O)OC[C@@]12Oc3c(cccc3-c3ccc(O)c4c3O[C@]3(COC(C)=O)C(=C4O)C(=O)C[C@H](C)[C@@H]3OC(C)=O)C(O)=C1C(=O)C[C@H](C)[C@@H]2OC(C)=O
inactive: HCT-15 colon 11.9% | HT29 colon 10.4% | SNB-19 CNS 17.7% | U251 CNS 16.6% | PC-3 prostate 11.6%
active: SNB-75 CNS -10.4% | SK-MEL-5 melanoma -62.8% | UACC-62 melanoma -36.9% | SK-MEL-28 melanoma 9.46%

From PubChem BioAssay (NCI)
